Experimental data taken from PubChem BioAssay (Tox21).
Unmarked numbers belong to inactive results. Results filed as inconclusive are left out. Entries that show only a call come without a potency. Calls of active or inactive are those of the source. Unless noted, calls come from the whole dose curve; as a rule, active = well fitted curve in the direction sought with a large enough effect in the repeat runs; inconclusive = weak or mixed curves; inactive = no such curve, though single readings can be large; an effect the other way counts as inactive or inconclusive.

Experiments:
[1] = qHTS assay to test for compound auto fluorescence at 535 nm (green) in HEK293 cells (AID 720680)
[2] = qHTS assay to test for compound auto fluorescence at 460 nm (blue) in HEK293 cell free culture (AID 720681)
Method in brief: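 Blue fluorescence (Ex 405/Em 460 nm, triamterene-equivalent) was read immediately after pin transfer of compound or DMSO into medium (DMEM, 10% FBS) without cells.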

[3] = qHTS assay to test for compound auto fluorescence at 535 nm (green) in HEK293 cell free culture (AID 720682)
Method in brief: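 Green-channel intensity (Ex/Em 485/535 nm) was recorded from compound-treated wells containing only DMEM with 10% FBS. Fluorescein provided the equivalency standard.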

[4] = qHTS assay to test for compound auto fluorescence at 590 nm (red) in HEK293 cell free culture (AID 720683)
Method in brief: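 Red-channel autofluorescence of compounds in culture medium (DMEM, 10% FBS), no cells, measured at 540/590 nm. Rose Bengal sodium is the reference fluorophore for equivalence.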

[5] = qHTS assay to test for compound auto fluorescence at 590 nm (red) in HepG2 cell free culture (AID 720684)
Method in brief: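 Cell-free; medium MEM + 10% FBS; compound or DMSO added by pintool; read Ex 540/Em 590 nm; Rose Bengal sodium as red reference fluorophore.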

[6] = qHTS assay to test for compound auto fluorescence at 460 nm (blue) in HepG2 cell free culture (AID 720685)
Method in brief: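 Cell-free plates of MEM plus 10% FBS received 23 nL compound or DMSO vehicle; blue-channel (405/460 nm) intensity scored against triamterene as reference fluorophore.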

[7] = qHTS assay to test for compound auto fluorescence at 535 nm (green) in HepG2 cell free culture (AID 720686)
[8] = qHTS assay to test for compound auto fluorescence at 460 nm (blue) in HepG2 cells (AID 720687)
Method in brief: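 Blue-channel autofluorescence (Ex/Em 405/460 nm, triamterene-equivalent) was measured after 1 hr compound exposure at 37 C, 5% CO2. Cells were HepG2, plated overnight at 37 C in MEM plus 10% FBS.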

[9] = qHTS assay to identify small molecule antagonists of the glucocorticoid receptor (GR) signaling pathway - cell viability counter screen (AID 720693); note: nearly all actives have a fitted effect of over 55% in size
[10] = qHTS assay for identifying genotoxic compounds that show differential cytotoxicity against isogenic chicken DT40 cell lines with known DNA damage response pathways - Rev3 mutant cell line (AID 743014); note: nearly all actives have a fitted effect of over 55% in size; note: potency is the fitted concentration of half-maximal effect
[11] = qHTS assay to identify small molecule antagonists of the androgen receptor (AR) signaling pathway - cell viability counter screen (AID 743033; note: nearly all actives have a fitted effect of over 45% in size)
[12] = qHTS assay to identify small molecule antagonists of the thyroid receptor (TR) signaling pathway - cell viability counter screen (AID 743064); note: nearly all actives have a fitted effect of over 50% in size; note: potency is the fitted concentration of half-maximal effect
Method in brief: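 In rat pituitary GH3.TRE-Luc reporter cells co-exposed to compound and 1 nM T3 for 23.5 h, cytotoxicity was assessed with CellTiter-Fluor in the same wells, read by fluorescence.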

[13] = qHTS assay to identify small molecule antagonists of the thyroid receptor (TR) signaling pathway (AID 743065); note: nearly all actives have a fitted effect of over 55% in size; note: potency is the fitted concentration of half-maximal effect
Method in brief: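 Antagonism measured as loss of luciferase signal in GH3 cells stably carrying a TRE-luciferase reporter, co-treated with compound and T3 (1 nM final) for 23.5 h at 37 C. Viability was read in the same well by CellTiter-Fluor.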

[14] = target: Glucocorticoid receptor (Homo sapiens) (UniProt P04150); assay: qHTS assay to identify small molecule agonists of the glucocorticoid receptor (GR) signaling pathway (AID 720691; active = well fitted activation curve with a large enough effect in the signal ratio in the repeat runs, not every such curve was filed as active; the % refers to the signal ratio)
Method in brief: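 Agonist-mode qHTS in HeLa cells stably expressing a glucocorticoid-response-element beta-lactamase reporter. Fluorescence intensity read with FRET substrate (2 h, room temperature) after 18 h compound treatment at 37 C.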

[15] = qHTS assay for identifying genotoxic compounds that show differential cytotoxicity against isogenic chicken DT40 cell lines with known DNA damage response pathways - wild type cell line (AID 743012); note: nearly all actives have a fitted effect of over 60% in size; note: potency is the fitted concentration of half-maximal effect
Method in brief: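 Viability by ATP luminescence (CellTiter-Glo, 30 min RT) after 40 h compound treatment at 37 C/5% CO2, using 300 parental DNA repair-proficient DT40 cells per well.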

[16] = qHTS assay for identifying genotoxic compounds that show differential cytotoxicity against isogenic chicken DT40 cell lines with known DNA damage response pathways - Rad54/Ku70 mutant cell line (AID 743015); note: nearly all actives have a fitted effect of over 60% in size; note: potency is the fitted concentration of half-maximal effect
[17] = qHTS assay to identify small molecule antagonists of the androgen receptor (AR) signaling pathway using the MDA cell line - cell viability counter screen (AID 743041; note: nearly all actives have a fitted effect of over 45% in size; note: potency is the fitted concentration of half-maximal effect)
Method in brief: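 Viability read by CellTiter-Fluor fluorescence in the same wells as the antagonist screen, added after 15.5 h of a 16 h, 37C exposure. Human breast carcinoma MDA-kb2 AR-luc cells, compounds co-dosed with agonist R1881.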

[18] = target: Glucocorticoid receptor (Homo sapiens) (UniProt P04150); assay: qHTS assay to identify small molecule antagonists of the glucocorticoid receptor (GR) signaling pathway (AID 720692; active = well fitted inhibition curve with a large enough effect in the signal ratio in the repeat runs, not every such curve was filed as active; the % refers to the signal ratio)
Method in brief: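 Inhibition of dexamethasone-driven (5 nM final) beta-lactamase expression was measured in GRE-reporter HeLa cells over 18 h at 37C. Fluorescence was read after 2 h with the B/G FRET substrate at room temperature.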

[19] = target: Androgen receptor (Homo sapiens) (UniProt P10275); assay: qHTS assay to identify small molecule agonists of the androgen receptor (AR) signaling pathway using the MDA cell line (AID 743040; note: nearly all actives have a fitted effect of over 20% in size; note: potency is the fitted concentration of half-maximal effect)
Method in brief: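 Luciferase agonist assay: 16 h compound exposure at 37C without CO2 in MDA-kb2 AR-luc cells, whose MMTV promoter responds to both AR and GR. Luminescence measured after 30 min room-temperature incubation with ONE-Glo.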

[20] = target: Androgen receptor (Homo sapiens) (UniProt P10275); assay: qHTS assay to identify small molecule agonists of the androgen receptor (AR) signaling pathway (AID 743036; active = well fitted activation curve with a large enough effect in the signal ratio in the repeat runs, with a control signal flat, not every such curve was filed as active; the % refers to the signal ratio)
Method in brief: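 Cell-based FRET reporter assay: HEK293 line with a UAS-beta-lactamase construct, compounds added in DMSO, 16 h exposure at 37C, then 2 h substrate step at room temperature and fluorescence intensity read.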

Androgen receptor (Homo sapiens), sequence (P10275 whole entry, looked up): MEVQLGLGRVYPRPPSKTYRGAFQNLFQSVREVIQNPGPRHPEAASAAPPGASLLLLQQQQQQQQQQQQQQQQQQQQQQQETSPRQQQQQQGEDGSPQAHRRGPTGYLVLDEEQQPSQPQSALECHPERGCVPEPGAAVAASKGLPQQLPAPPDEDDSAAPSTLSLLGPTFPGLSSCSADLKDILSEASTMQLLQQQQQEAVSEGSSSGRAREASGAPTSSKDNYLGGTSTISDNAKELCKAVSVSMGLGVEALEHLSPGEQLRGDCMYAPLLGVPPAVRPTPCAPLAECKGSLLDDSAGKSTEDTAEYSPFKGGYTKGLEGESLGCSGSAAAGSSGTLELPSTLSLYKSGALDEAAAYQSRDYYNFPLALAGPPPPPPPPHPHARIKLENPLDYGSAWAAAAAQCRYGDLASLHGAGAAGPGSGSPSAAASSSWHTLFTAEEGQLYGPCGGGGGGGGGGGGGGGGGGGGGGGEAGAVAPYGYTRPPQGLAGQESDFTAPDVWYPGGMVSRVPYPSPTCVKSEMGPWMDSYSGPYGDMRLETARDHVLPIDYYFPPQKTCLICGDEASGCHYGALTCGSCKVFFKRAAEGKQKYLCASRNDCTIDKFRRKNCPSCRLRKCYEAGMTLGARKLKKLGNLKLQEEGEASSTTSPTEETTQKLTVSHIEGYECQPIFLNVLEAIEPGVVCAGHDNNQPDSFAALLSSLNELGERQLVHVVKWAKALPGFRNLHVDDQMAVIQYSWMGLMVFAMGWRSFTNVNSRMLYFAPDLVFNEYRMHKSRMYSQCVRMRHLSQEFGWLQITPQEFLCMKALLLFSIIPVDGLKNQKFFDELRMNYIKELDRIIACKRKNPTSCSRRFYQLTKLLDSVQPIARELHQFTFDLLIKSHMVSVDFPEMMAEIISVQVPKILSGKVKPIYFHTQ
Glucocorticoid receptor (Homo sapiens), sequence (P04150 whole entry, looked up): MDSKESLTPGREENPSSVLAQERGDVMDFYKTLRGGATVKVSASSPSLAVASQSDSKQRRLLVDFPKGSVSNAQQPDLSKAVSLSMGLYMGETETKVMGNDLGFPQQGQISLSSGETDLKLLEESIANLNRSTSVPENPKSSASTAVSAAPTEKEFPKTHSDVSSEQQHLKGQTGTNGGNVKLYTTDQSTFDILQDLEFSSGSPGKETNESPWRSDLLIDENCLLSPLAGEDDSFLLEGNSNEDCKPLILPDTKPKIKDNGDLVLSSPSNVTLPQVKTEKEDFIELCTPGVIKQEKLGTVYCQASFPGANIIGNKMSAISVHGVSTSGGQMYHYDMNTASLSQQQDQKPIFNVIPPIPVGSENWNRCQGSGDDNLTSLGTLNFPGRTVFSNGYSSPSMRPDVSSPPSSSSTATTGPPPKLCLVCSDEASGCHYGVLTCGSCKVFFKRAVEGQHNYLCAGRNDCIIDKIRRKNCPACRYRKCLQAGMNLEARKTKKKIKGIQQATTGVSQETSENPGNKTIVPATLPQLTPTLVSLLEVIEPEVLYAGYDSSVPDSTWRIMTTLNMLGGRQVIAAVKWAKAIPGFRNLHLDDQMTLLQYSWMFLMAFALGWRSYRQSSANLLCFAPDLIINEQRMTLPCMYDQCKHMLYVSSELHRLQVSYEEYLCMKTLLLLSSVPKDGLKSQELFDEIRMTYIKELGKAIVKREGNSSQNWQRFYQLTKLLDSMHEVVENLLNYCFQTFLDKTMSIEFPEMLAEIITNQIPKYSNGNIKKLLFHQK

OCC1CC2CC1C1CCC(CO)C21 (stereo not drawn)
outcome [1]: inactive
Potency [2]: inactive
outcome [3]: inactive
outcome [4]: inactive
outcome [5]: inactive
Potency [6]: inactive
outcome [7]: inactive
Potency [8]: inactive
Potency [9]: inactive
Potency [10]: 54.5 µM (active)
Potency [11]: inactive
Potency [12]: inactive
Potency [13]: inactive

CC[C@H](C)[C@H](N)C(=O)O
outcome [1]: inactive
Potency [2]: inactive
outcome [3]: inactive
outcome [4]: inactive
outcome [5]: inactive
Potency [6]: inactive
Potency [8]: inactive
Potency [14]: inactive
Potency [9]: inactive
Potency [15]: inactive
Potency [16]: inactive
Potency [17]: inactive
Potency [12]: inactive
Potency [13]: inactive

CCOc1cc(OCC)c(C(=O)CCC(=O)O)cc1OCC
outcome [1]: inactive
Potency [2]: inactive
outcome [3]: inactive
outcome [4]: inactive
outcome [5]: inactive
Potency [6]: inactive
Potency [8]: inactive
Potency [14]: inactive
Potency [18]: inactive
Potency [9]: inactive
Potency [15]: inactive
Potency [16]: inactive
Potency [17]: inactive
Potency [12]: inactive
Potency [13]: inactive

CCOC(=O)C1=C(C)NC(C)=C(C(=O)OC)C1c1cccc([N+](=O)[O-])c1 (stereo not drawn)
outcome [1]: inactive
Potency [2]: inactive
outcome [3]: inactive
outcome [4]: inactive
outcome [5]: inactive
Potency [6]: inactive
outcome [7]: inactive
Potency [8]: inactive
Potency [9]: inactive
Potency [15]: 26.6 µM (active)
Potency [16]: 26.6 µM (active)
Potency [11]: inactive
Potency [17]: inactive
Potency [12]: inactive
Potency [13]: inactive

CCN(CC)CCc1nc(-c2ccccc2)no1
fluorescence, % of fluorescein [1]: -0.143% [at 18.6 µM]
fluorescence, % of fluorescent control [2]: -0.0186% [at 18.6 µM]
activity change [3]: 0.0186% [at 18.6 µM]
fluorescence, % of fluorescent control [4]: -0.0001% [at 18.6 µM]
fluorescence, % of Rose Bengal [5]: 0.0837% [at 18.6 µM]
fluorescence, % of fluorescent control [6]: -0.0109% [at 18.6 µM]
fluorescence, % of fluorescent control [8]: -0.0362% [at 18.6 µM]
Potency [14]: inactive
Potency [18]: inactive
Potency [9]: inactive
Potency [15]: inactive
Potency [16]: inactive
Potency [11]: inactive
Potency [17]: inactive
Potency [12]: inactive
Potency [13]: inactive

N#CCCNCCC#N
outcome [1]: inactive
Potency [2]: inactive
outcome [3]: inactive
outcome [4]: inactive
outcome [5]: inactive
Potency [6]: inactive
outcome [7]: inactive
Potency [8]: inactive
Potency [9]: inactive
Potency [15]: inactive
Potency [10]: inactive
Potency [16]: inactive
Potency [12]: inactive
Potency [13]: inactive

Nc1ccc(C(=O)Nc2ccccc2N)cc1
outcome [1]: inactive
Potency [2]: inactive
outcome [3]: inactive
outcome [4]: inactive
outcome [5]: inactive
Potency [6]: inactive
Potency [8]: inactive
Potency [9]: inactive
Potency [15]: 1.5 µM (active)
Potency [10]: 0.422 µM (active)
Potency [16]: 1.88 µM (active)
Potency [11]: inactive
Potency [19]: 10.6 µM (active)
Potency [17]: inactive
Potency [12]: 18.8 µM (active)
Potency [13]: 29.8 µM (active)

CCCCCCCCC(CO)CCCCCC (stereo not drawn)
outcome [1]: inactive
Potency [2]: inactive
outcome [3]: inactive
outcome [4]: inactive
outcome [5]: inactive
Potency [6]: inactive
Potency [8]: inactive
Potency [14]: inactive
Potency [9]: inactive
Potency [15]: inactive
Potency [10]: inactive
Potency [16]: inactive
Potency [11]: inactive
Potency [17]: inactive
Potency [12]: inactive
Potency [13]: inactive

Cn1sccc1=O
outcome [1]: inactive
Potency [2]: inactive
outcome [3]: inactive
outcome [4]: inactive
outcome [5]: inactive
Potency [6]: inactive
Potency [8]: inactive
Potency [14]: inactive
Potency [9]: inactive
Potency [15]: 2.43 µM (active)
Potency [10]: 3.06 µM (active)
Potency [16]: 4.86 µM (active)
Potency [17]: inactive
Potency [12]: 30.6 µM (active)
Potency [13]: 30.6 µM (active)

Cl/C(=C\n1cncn1)c1ccc(Cl)cc1Cl
outcome [1]: inactive
Potency [2]: inactive
outcome [3]: inactive
outcome [4]: inactive
outcome [5]: inactive
Potency [6]: inactive
outcome [7]: inactive
Potency [8]: inactive
Potency [9]: inactive
Potency [15]: inactive
Potency [10]: inactive
Potency [16]: inactive
Potency [12]: inactive

CCCCC(CC)(CO)CO
outcome [1]: inactive
Potency [2]: inactive
outcome [3]: inactive
outcome [4]: inactive
outcome [5]: inactive
Potency [6]: inactive
Potency [8]: inactive
Potency [9]: inactive
Potency [15]: inactive
Potency [16]: inactive
Potency [11]: inactive
Potency [12]: inactive
Potency [13]: inactive

CCCCCC(CO)CCC (stereo not drawn)
outcome [1]: inactive
Potency [2]: inactive
outcome [3]: inactive
outcome [4]: inactive
outcome [5]: inactive
Potency [6]: inactive
outcome [7]: inactive
Potency [8]: inactive
Potency [9]: inactive
Potency [15]: inactive
Potency [16]: inactive
Potency [11]: inactive
Potency [12]: inactive
Potency [13]: inactive

Cc1cc(C)c(S(=O)(=O)O)cc1N=Nc1cc(S(=O)(=O)O)c2ccccc2c1O
outcome [1]: inactive
Potency [2]: inactive
outcome [3]: inactive
outcome [4]: inactive
outcome [5]: inactive
Potency [6]: inactive
outcome [7]: inactive
Potency [8]: inactive
Potency [9]: inactive
Potency [15]: inactive
Potency [10]: inactive
Potency [11]: inactive
outcome [20]: inactive
Potency [19]: inactive
Potency [17]: 30.6 µM (active)
Potency [12]: 34.4 µM (active)

CCOC(=O)CC(C)C
outcome [1]: inactive
Potency [2]: inactive
outcome [3]: inactive
outcome [4]: inactive
outcome [5]: inactive
Potency [6]: inactive
Potency [8]: inactive
Potency [14]: inactive
Potency [18]: inactive
Potency [9]: inactive
Potency [15]: inactive
Potency [10]: inactive
Potency [16]: inactive
Potency [17]: inactive
Potency [12]: inactive
Potency [13]: inactive

CC(C)CCCC(C)CCO (stereo not drawn)
outcome [1]: inactive
Potency [2]: inactive
outcome [3]: inactive
outcome [4]: inactive
outcome [5]: inactive
Potency [6]: inactive
Potency [8]: inactive
Potency [14]: inactive
Potency [18]: inactive
Potency [9]: inactive
outcome [20]: inactive
Potency [19]: inactive
Potency [17]: inactive
Potency [13]: inactive

O=C=NC1CCC(CC2CCC(N=C=O)CC2)CC1 (stereo not drawn)
outcome [1]: inactive
Potency [2]: inactive
outcome [3]: inactive
outcome [4]: inactive
outcome [5]: inactive
Potency [6]: inactive
Potency [8]: inactive
Potency [14]: inactive
Potency [18]: inactive
Potency [9]: inactive
Potency [10]: 54.5 µM (active)
Potency [11]: inactive
Potency [12]: inactive
